Results taken from PubChem BioAssay (EPA / NIEHS).
The source holds several records for some structures; these can differ, active in one and inactive in another. Activity calls are given as the source filed them. Rule for the calls: active = hit-call score of the fitted dose curve at least 0.9, where 1 is the maximum; inactive = score below 0.9.

test: STM_H9_OrnithineISnorm_perc: Stemina devTOX quickPredict H9 human embryonic stem cell (hESC)-based Assay for Ornithine (ORN) Metabolite Biomarker, Normalized (AID 2283712);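 note: ornithine released into spent medium during last day measured by mass spectrometry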
Excerpt: STM_H9_secretome utilizes undifferentiated H9 cells to measure relative changes in two metabolites, ornithine (ORN) and cystine (CYSS) in the secretome, targeting a critical drop in the ORN/CYSS ratio as a biomarker for developmental toxicity.STM_H9_OrnithineISnorm is one of 10 components calculated in the STM_H9_secretome assay. It measures the integrated area of the endogenous ornithine normalized to the spiked-in isotopically labeled standard and to the median value of the 0.1% DMSO neutral control treatment using UPLC-HRMS technology.Data from the assay component STM_H9_OrnithineISnorm_perc was analyzed at the assay endpoint STM_H9_OrnithineISnorm_perc in the positive analysis fitting direction relative to DMSO as the negative control and baseline of activity. Using a type of binding reporter, gain or loss-of-signal activity can be used to understand relative metabolite change.
H9 hESCs maintained in a pluripotent state were exposed to test compound for 72h with chemical replenishment with media replacement every 24h. Cell-conditioned media from the final 24-h treatment period was collected for analysis of the targeted biomarker, and cell viability of the corresponding cell layer was assessed. The chemical library was tested in blinded fashion. Each test plate included 1uM Methotrexate (MTX; Selleck Chemicals, Houston, Texas) as a positive reference, 5 nM MTX as a negative reference, 0.1% DMSO as the neutral (vehicle) control, and sample-level media blanks.H9 cell-conditioned media from the final 24-h treatment period was collected for analysis of the targeted biomarker and cell viability was measured from the corresponding cell layer. Cell viability was measured using the CellTiter-Fluor assay (Promega, Madison, Wisconsin) based on proteolytic cleavage of a substrate to fluorescent signal proportional to the number of living cells. The cell viability Relative Fluorescence Unit (RFU) was background corrected and normalized to mean RFU of the neutral control (0.1% DMSO). The collected H9-cell-conditioned media samples were processed for targeted biomarker analysis as described (Palmer et al., 2013). Briefly, spent media samples were deproteinized (40% acetonitrile) and processed for UPLC-HRMS. Data acquisition was performed using 4 separate UPLC-HRMS systems, consisting of an Agilent 1290 Infinity LC system (Agilent Technologies) interfaced with an Agilent high-resolution mass spectrometer (models G6520A, G6520B, G6530A, and G6224A). A Waters Acquity UPLC BEH Amide column (2.1mm x 50mm, 1.7lm particle size; Waters, Milford, Massachusetts) maintained at 40C was applied for separation of metabolites using a 6.5min solvent gradient with 0.1% formic acid in water and 0.1% formic acid in acetonitrile (1.0ml/min flow rate). Data were acquired using MassHunter Acquisition software (version B 04.00, Agilent Technologies). The extracted ion chromatogram (EIC) areas for ORN, CYSS, and their respective spike-in C13-standards were determined using the Agilent MassHunter Quantitative Analysis software, version B.05.00 or newer (Agilent Technologies), and data were normalized as described in Palmer et al. (2017).

SMILES	outcome	AC50
C[N+]1(C)CCCCC1	inactive	
CN(C)C(=O)Nc1cccc(C(F)(F)F)c1	inactive	
CC1=NNC(=O)N(/N=C/c2cccnc2)C1	inactive	
CC(C)[C@H](C(=O)O[C@H](C#N)c1cccc(Oc2ccccc2)c1)c1ccc(Cl)cc1		50 µM (active)
CCCCOC(=O)[C@@H](C)Oc1ccc(Oc2ccc(C#N)cc2F)cc1		85.7 µM (active)
CSc1nnc(C(C)(C)C)c(=O)n1N		0.0961 µM (active)
N#CSCSC#N		20.5 µM (active)
C=C(C)[C@H]1Cc2c(ccc3c2O[C@@H]2COc4cc(OC)c(OC)cc4[C@@H]2C3=O)O1		0.347 µM (active)
CCNc1nc(Cl)nc(NC(C)(C)C#N)n1	inactive	
CCOP(=S)(OCC)Oc1ccc2c(C)c(Cl)c(=O)oc2c1		50 µM (active)
O=[N+]([O-])c1cc(C(F)(F)F)c(Cl)c([N+](=O)[O-])c1Nc1ncc(C(F)(F)F)cc1Cl		15.5 µM (active)
Cc1ccn2nc(S(=O)(=O)Nc3c(F)cccc3F)nc2n1	inactive	
FC(F)C(F)(F)OCC(Cn1cncn1)c1ccc(Cl)cc1Cl (configuration not stated)	inactive	
CCOP(=S)(OCC)Oc1cc(C)nc(C(C)C)n1		79.1 µM (active)
CCOP(=S)(OCC)SCCSCC		72.2 µM (active)
CN(C)[C@@H]1C(=O)C(C(N)=O)=C(O)[C@@]2(O)C(=O)C3=C(O)c4c(O)cccc4[C@@](C)(O)[C@H]3[C@H](O)[C@@H]12	inactive	50 µM (active)
COc1ccc(C(=CC(=O)N2CCOCC2)c2ccc(Cl)cc2)cc1OC		0.119 µM (active)
Cc1nn(-c2cc(NS(C)(=O)=O)c(Cl)cc2Cl)c(=O)n1C(F)F		0.114 µM (active)
CCC(=NOC/C=C/Cl)C1=C(O)CC(C2CCOCC2)CC1=O (configuration not stated)		0.0699 µM (active)
CC(C1CC1)C(O)(Cn1cncn1)c1ccc(Cl)cc1 (configuration not stated)		50 µM (active)
CC(COc1ccc(Oc2ccccc2)cc1)Oc1ccccn1 (configuration not stated)		70.3 µM (active)
CON=C(C(=O)OC)c1ccccc1CON=C(C)c1cccc(C(F)(F)F)c1	inactive	
CSc1nc(NC(C)C)nc(NC(C)C)n1		0.22 µM (active)
C[Si](Cn1cncn1)(c1ccc(F)cc1)c1ccc(F)cc1		76.6 µM (active)
CNc1cnn(-c2cccc(C(F)(F)F)c2)c(=O)c1Cl	inactive	
S=C1NCCN1	inactive	
